High-throughput results: PubChem, several laboratories
H9c2 protect – modulators protecting cardiomyocytes from myocardial damage. H9c2 cardiomyocytes, H2O2 injury protection, ATPLite, 2 h. protection from H2O2 cell death, % at 20 µM. 0.63% of 360,000 active. AID 588492;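 active = compounds giving at least 50% protection of heart cells from peroxide-induced death in the single-dose screen, raw or plate-pattern-corrected value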;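 note: 0% = DMSO wells with peroxide and 100% = DMSO wells without peroxide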
FAS TE block – inhibitors of human fatty acid synthase thioesterase domain; P49327; recombinant FAS-TE, OMFH fluorogenic substrate, fluorescence endpoint; inhibition, % at 15 µM; 0.67% of 360,000 active;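 active = compounds whose normalised, plate-corrected inhibition of enzyme fluorescence in the single-dose primary screen is 50% or more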;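 note: 0% = DMSO with enzyme and 100% = substrate without enzyme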
MPTP block – blocks calcium-induced mitochondrial swelling; isolated mouse mitochondria, Ca2+ swelling absorbance, 30 min; 1.4% of 360,000 active; inhibition, % at 10 µM;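 active = inhibition of 50% or more, scaled per plate between neutral and stimulator controls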;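 note: 0% = DMSO wells given calcium and 100% = 1 mM EGTA wells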
aDG glyco act – increases alpha dystroglycan glycosylation. Pro5-aDG cells, alpha-DG glycosylation AlphaScreen (IIH6); 0% Pro5, 100% B10-LARGE cell signal. activation, % at 10 µM. 0.22% of 360,000 active;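 active = activation of at least 8% versus controls, or a plate z-score of at least 8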;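 note: Pro5 are CHO cells carrying HIG-tagged alpha-DG that lacks glycosylation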
Mot1-301 SUMO – SUMOylation pathway inhibition by Mot1-301 growth rescue; S. cerevisiae Mot1-301 growth rescue, ATP luminescence, 38.5C; percent above DMSO median, 100 means doubled; growth rescue, % at 18.8 µM; 1% of 320,000 active;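 active = every valid replicate shows activation above 250% relative to neutral control wells; inactive = the rest, any valid replicate at or below 250%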;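 note: OY570 slx delta 5 strain wells were the positive control but not used for scaling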
CR mimetic SO – caloric restriction mimetics inhibiting age-related superoxide in yeast; 0.18% of 330,000 active; S. cerevisiae aged cells, superoxide DHE fluorescence; active compounds read low; superoxide response (% of plate mean), % at 10 µM;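 active = superoxide response under a set limit, about three screen SD below normal, cut at about 65% in these data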;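 note: yeast aged for seven days with compound at 30 °C before DHE staining; 100% = average MFI of all compound-treated wells on the plate with controls excluded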
MPTP counter – mitochondrial membrane potential, counter-screen | isolated mitochondria, Rhodamine 123 fluorescence | 78% of 5,000 active | inhibition, % at 10 µM | AID 624504 | shares compounds with MPTP block; in the data active = inhibition above about 22%;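 note: 0% = DMSO vehicle and 100% = positive control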
MPTP abs DR – MPTP inhibition, dose response swelling confirmation. isolated mitochondria swelling, absorbance. 58% of 780 active. AID 651561. IC50, µM. shares compounds with MPTP block; in the data active = IC50 below about 20 µM
MPTP counter DR – MPTP inhibitor counter-screen activity, dose response | isolated mitochondria counterscreen, fluorescence read-out | shares compounds with MPTP block | 49% of 780 active | IC50, µM | AID 651564; in the data active = IC50 below about 80 µM
An asterisk follows results filed as active; i = inactive; / = no result given. Only some compounds are listed: those with a hit (about 3.8% of all), similar ones and a draw of the others.

SMILES | H9c2 protect | FAS TE block | MPTP block | aDG glyco act | Mot1-301 SUMO | CR mimetic SO | MPTP counter | others
CC(C)(C)c1nnc(N/N=C/c2ccccc2)n(N)c1=O | 8 | -2 | 0 | 0 | -9 | 98 | /
Cc1nn(CC(=O)NCCCN2CCC(Cc3ccccc3)CC2)c(=O)c2cc(-c3ccccc3)nn12 | -12 | 3 | 74* | 1 | 0 | 93 | -6 | MPTP abs DR=i;MPTP counter DR=>80
COc1cc(CNCCNC(=O)c2nonc2N)ccc1OCc1ccc(Cl)cc1 | -28 | 1 | 83* | 2 | 80 | 103 | 28*
CCN(Cc1ccccc1)CC(O)COC(c1ccc(OC)cc1)c1ccc(OC)cc1 (stereo not given) | 2 | 7 | 79* | 0 | 66 | 92 | 0 | MPTP abs DR=>100;MPTP counter DR=54*
CC[C@@]12C(=O)N(c3ccc(C)cc3)C(=O)N1[C@H](c1ccc(Br)cc1)[C@@H]1C(=O)N(C(C)(C)C)C(=O)[C@@H]12 | -4 | 44 | 1 | 0 | 1 | 99 | /
CC(=O)Nc1ccc(NC(=O)CSc2nnc(NC(=O)Cc3ccc(F)cc3)s2)cc1 | 8 | -8 | 0 | 0 | 3 | 122 | /
CCOc1cc(CNCCCN2CCOCC2)cc(Br)c1OCc1ccccc1Cl | -20 | -1 | 100* | -1 | / | 108 | -4
CC(=O)Nc1ccc(NC(=O)c2csc([C@@H]3C[C@H](O)[C@@H](CO)O3)n2)cc1 | 22 | -13 | 0 | 0 | / | / | /
CCCOC(=O)c1ccc(Oc2cn[nH]c2-c2ccc(O)cc2O)cc1 | -19 | -132 | 44 | 1 | -13 | 117 | /
O=C(Nc1ccccn1)c1cccs1 | -4 | -10 | -1 | 0 | -5 | 133 | /
Clc1ccc(OCCCN2CCCCC2)c(Br)c1 | 5 | -6 | 78* | 1 | 150 | 105 | -3 | MPTP abs DR=i;MPTP counter DR=>80
COc1ccc(N2CCN(C(CNS(=O)(=O)c3ccccc3)c3ccccc3)CC2)cc1 (stereo not given) | -5 | 19 | 2 | -1 | -10 | 80 | /
Brc1ccc(N/N=C(/N=Nc2nn[nH]n2)c2ccccc2)cc1 | 2 | 40 | 85* | 1 | -11 | 137 | 30*
N#CC1=C(N)N2C(=C(C#N)C13CCCCC3)SC1CCCCC12O (stereo not given) | -16 | 11 | 66* | 0 | 56 | 107 | 72*
O=C(CCc1nc2ccccc2c(=O)[nH]1)N1CCN(C/C=C/c2ccccc2)CC1 | 59* | -2 | 68* | 1 | -6 | 83 | 49*
Nc1c2ccccc2nc2ccccc12 | -5 | -6 | -2 | 0 | 4 | 111 | /
CCOC(=O)C1(CCOc2ccccc2)CCN(Cc2ccc(COC)o2)CC1 | -1 | -1 | 61* | 1 | -9 | 102 | 3 | MPTP abs DR=19*;MPTP counter DR=37*
COc1ccc(CC(=O)OCC(=O)NC2CCCC(C)C2C)cc1 (stereo not given) | 5 | 0 | -1 | 1 | 3 | 101 | /
COc1cc(OC)cc(C2=Cc3ccccc3C(CC(=O)c3ccco3)N2c2ccc(-c3cncnc3)cc2)c1 (stereo not given) | / | 23 | -2 | 0 | / | / | /
COc1ccc(NC(=O)c2cc([N+](=O)[O-])ccc2N2CCN(C)CC2)cc1 | 1 | 46 | -3 | -1 | 151 | 94 | /
O=C(COC(=O)c1ccccc1O)Nc1cccnc1Cl | 2 | -5 | -1 | 0 | -12 | 103 | /
O=C(Nc1ccc(Cl)cc1)Nc1ccc2c(c1)N1CCN=C1S2 | -7 | -153 | 93* | 1 | -5 | 112 | 77*
Cc1[nH]n(-c2cccc3ccccc23)c(=O)c1/C=N/c1sc2c(c1C#N)CCC2 | -9 | -2 | 0 | 0 | -4 | 88 | /
c1cc2c(cc1C1CCCCC1)c1c3n2CCCNC3CCC1 (stereo not given) | -29 | -34 | 80* | -1 | / | 116 | -29
O=C1C2CC=CCC2C(=O)N1c1ccc(NCCc2ccc(O)cc2)c([N+](=O)[O-])c1 (stereo not given) | -15 | -164 | 91* | 3 | -7 | 106 | 76*
CCOC(=O)N1CCN(C(=O)c2cc(Cl)c(Cl)cc2C(=O)O)CC1 | 9 | -11 | 55* | 0 | 2 | 104 | -6 | MPTP abs DR=>100;MPTP counter DR=>80
